Laboratory results as given in PubChem BioAssay AID1159580 (chemical genetic matrix, 2015).
Screen size: about 5,500 compounds; about 2,000 (36%) were called active. Roughly 18% stayed inconclusive and do not appear here. Rule as the data show it: active = normalized growth mostly below about 0.91 (no sharp cut-off); inconclusive = no clear call, values can overlap the other calls; inactive = mostly above about 0.92. This is one part of the list.

Assay: chemical genetic growth profiling, strain panel (AID 1159580);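 also: tested at 20 µM; growth read once vehicle control cultures reached saturation at 30 °C; 1 = growth at the plate median or of vehicle wells; lower values mean less growth of the strain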
Conditions: growth OD

Measured: normalized growth

O=C(CCBr)N1CCN(C(=O)CCBr)CC1
inactive: S. cerevisiae deletion strains, locus YJR066W, strain TOR1, active compounds read low 0.961 | S. cerevisiae deletion strains, locus YKL009W, strain mrt4, active compounds read low 0.993 | S. cerevisiae deletion strains, locus YKL068W, active compounds read low 1 | S. cerevisiae deletion strains, locus YKL085W, strain MDH1 (second series), active compounds read low 1.01 | S. cerevisiae deletion strains, locus YKL085W, strain MDH1, active compounds read low 1.01 | S. cerevisiae deletion strains, locus YKL160W, strain elf1, active compounds read low 1.03 | S. cerevisiae deletion strains, locus YKL190W, strain CNB1, active compounds read low 1 | S. cerevisiae deletion strains, locus YKR001C, strain vps1, active compounds read low 0.997 | S. cerevisiae deletion strains, locus YKR026C, strain gcn3, active compounds read low 1.01 | S. cerevisiae deletion strains, locus YKR091W, strain srl3, active compounds read low 1.01 | S. cerevisiae deletion strains, locus YLL001W, strain dnm1, active compounds read low 1.01 | S. cerevisiae deletion strains, locus YLL026W, active compounds read low 1.01 | S. cerevisiae deletion strains, locus YLL041C, strain sdh2, active compounds read low 1.01 | S. cerevisiae deletion strains, locus YLR027C, strain aat2, active compounds read low 1.02 | S. cerevisiae deletion strains, locus YLR039C, strain RIC1, active compounds read low 1 | S. cerevisiae deletion strains, locus YLR058C, strain SHM2, active compounds read low 1.01 | S. cerevisiae deletion strains, locus YLR102C, strain apc9, active compounds read low 0.991 | S. cerevisiae deletion strains, locus YLR113W, strain HOG1, active compounds read low 0.979 | S. cerevisiae deletion strains, locus YLR221C, strain rsa3, active compounds read low 1.01 | S. cerevisiae deletion strains, locus YLR258W, strain gsy2, active compounds read low 1.02 | S. cerevisiae deletion strains, locus YLR262C, strain YPT6 (second series), active compounds read low 1.03 | S. cerevisiae deletion strains, locus YLR262C, strain YPT6, active compounds read low 1.02 | S. cerevisiae deletion strains, locus YLR268W, strain sec22, active compounds read low 1 | S. cerevisiae deletion strains, locus YLR320W, strain mms22, active compounds read low 1.03 | S. cerevisiae deletion strains, locus YLR330W, strain CHS5, active compounds read low 1.01 | S. cerevisiae deletion strains, locus YLR342W, strain FKS1 (second series), active compounds read low 1 | S. cerevisiae deletion strains, locus YLR342W, strain FKS1, active compounds read low 1.02 | S. cerevisiae deletion strains, locus YLR357W, strain rsc2, active compounds read low 1 | S. cerevisiae deletion strains, locus YLR370C, strain arc18, active compounds read low 1.02 | S. cerevisiae deletion strains, locus YLR371W, strain rom2, active compounds read low 0.991 | S. cerevisiae deletion strains, locus YLR384C, strain iki3, active compounds read low 1.02 | S. cerevisiae deletion strains, locus YLR418C, strain cdc73, active compounds read low 1.01 | S. cerevisiae deletion strains, locus YML016C, strain PPZ1, active compounds read low 1.01 | S. cerevisiae deletion strains, locus YML032C, strain rad52, active compounds read low 1 | S. cerevisiae deletion strains, locus YML120C, strain ndi1, active compounds read low 1.02 | S. cerevisiae deletion strains, locus YML124C, strain tub3, active compounds read low 0.991 | S. cerevisiae deletion strains, locus YMR058W, strain fet3, active compounds read low 1.01 | S. cerevisiae deletion strains, locus YMR078C, strain ctf18, active compounds read low 1.01 | S. cerevisiae deletion strains, locus YMR125W, strain sto1, active compounds read low 1.03 | S. cerevisiae deletion strains, locus YMR129W, active compounds read low 1.02 | S. cerevisiae deletion strains, locus YMR205C, strain PFK2, active compounds read low 1.03 | S. cerevisiae deletion strains, locus YMR223W, strain ubp8, active compounds read low 0.999 | S. cerevisiae deletion strains, locus YMR231W, strain pep5, active compounds read low 1.03 | S. cerevisiae deletion strains, locus YMR307W, strain GAS1, active compounds read low 0.993 | S. cerevisiae deletion strains, locus YNL067W, strain RPL9B, active compounds read low 1.01 | S. cerevisiae deletion strains, locus YNL071W, strain lat1, active compounds read low 1.02 | S. cerevisiae deletion strains, locus YNL128W, strain TEP1, active compounds read low 1.01 | S. cerevisiae deletion strains, locus YNL153C, strain GIM3, active compounds read low 1.02 | S. cerevisiae deletion strains, locus YNL183C, strain NPR1, active compounds read low 0.936 | S. cerevisiae deletion strains, locus YNL209W, strain ssb2, active compounds read low 1.02 | S. cerevisiae deletion strains, locus YNL233W, strain BNI4, active compounds read low 1 | S. cerevisiae deletion strains, locus YNL248C, strain rpa49, active compounds read low 1.01 | S. cerevisiae deletion strains, locus YNL250W, strain rad50, active compounds read low 1.01 | S. cerevisiae deletion strains, locus YNL271C, strain bni1, active compounds read low 0.999 | S. cerevisiae deletion strains, locus YNL298W, strain CLA4, active compounds read low 1.01 | S. cerevisiae deletion strains, locus YNL307C, strain MCK1, active compounds read low 0.997 | S. cerevisiae deletion strains, locus YNL322C, strain KRE1 (second series), active compounds read low 1.01 | S. cerevisiae deletion strains, locus YNL322C, strain KRE1, active compounds read low 1.01 | S. cerevisiae deletion strains, locus YNR049C, strain mso1, active compounds read low 1.01 | S. cerevisiae deletion strains, locus YNR052C, strain pop2, active compounds read low 1 | S. cerevisiae deletion strains, locus YOL006C, strain TOP1, active compounds read low 1.02 | S. cerevisiae deletion strains, locus YOL012C, strain htz1 0.666 | S. cerevisiae deletion strains, locus YOL147C, strain pex11, active compounds read low 0.998 | S. cerevisiae deletion strains, locus YOR001W, strain rrp6, active compounds read low 1.01 | S. cerevisiae deletion strains, locus YOR061W, strain CKA2, active compounds read low 1.01 | S. cerevisiae deletion strains, locus YOR069W, strain VPS5, active compounds read low 1.01 | S. cerevisiae deletion strains, locus YOR070C, strain gyp1, active compounds read low 1.02 | S. cerevisiae deletion strains, locus YOR080W, strain dia2, active compounds read low 1.02 | S. cerevisiae deletion strains, locus YOR083W, strain WHI5, active compounds read low 1.02 | S. cerevisiae deletion strains, locus YOR106W, strain vam3, active compounds read low 1.02 | S. cerevisiae deletion strains, locus YOR136W, strain idh2, active compounds read low 0.998 | S. cerevisiae deletion strains, locus YOR144C, strain elg1, active compounds read low 0.993 | S. cerevisiae deletion strains, locus YOR184W, strain ser1, active compounds read low 0.998 | S. cerevisiae deletion strains, locus YOR231W, strain MKK1, active compounds read low 0.985 | S. cerevisiae deletion strains, locus YOR265W, strain rbl2, active compounds read low 1.01 | S. cerevisiae deletion strains, locus YOR270C, strain vph1, active compounds read low 1.08 | S. cerevisiae deletion strains, locus YOR290C, strain snf2, active compounds read low 1 | S. cerevisiae deletion strains, locus YOR316C, strain cot1, active compounds read low 0.999 | S. cerevisiae deletion strains, locus YPL051W, strain arl3, active compounds read low 1.02 | S. cerevisiae deletion strains, locus YPL078C, strain atp4, active compounds read low 1.01 | S. cerevisiae deletion strains, locus YPL106C, strain sse1, active compounds read low 1.03 | S. cerevisiae deletion strains, locus YPL240C, strain hsp82, active compounds read low 1.02 | S. cerevisiae deletion strains, locus YPL241C, strain CIN2, active compounds read low 1.01 | S. cerevisiae deletion strains, locus YPL256C, strain CLN2, active compounds read low 0.996 | S. cerevisiae deletion strains, locus YPR119W, strain clb2, active compounds read low 0.994 | S. cerevisiae deletion strains, locus YPR141C, strain kar3, active compounds read low 0.992 | S. cerevisiae deletion strains, locus YPR163C, strain tif3, active compounds read low 0.994 | S. cerevisiae deletion strains, locus YPR167C, strain met16, active compounds read low 1.01 | S. cerevisiae deletion strains, strain wtn01, active compounds read low 0.989 | S. cerevisiae strains, strain wild type, active compounds read low 1.01
